Source: PubChem BioAssay
HT1080 IDH1KD tx = toxicity to HT-1080 IDH1 knockdown cells (counter line). 2% of 360,000 active. AID 686971. HT-1080 IDH1 knockdown viability, ATP luminescence, 48 h. Potency, µM (highest dose often 46.1 µM), for the others: at the highest dose activity, negative = toxicity, actives largely listed as cytotoxic;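 further: 0% = DMSO wells and -100% = cell-free medium wells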
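IDH1KD HT-1080 cells, 750/well, RPMI + 5% FBS; compound pinned after 2 h settling; 48 h, 37 °C; CellTiter-Glo luminescence; % activity normalised to DMSO and no-cell wells; curves fitted, classed by r2 and efficacy.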
MCF10A rereplic = inducers of DNA re-replication in MCF 10A breast cells; MCF 10A DNA re-replication, Hoechst nuclear intensity, 48 h; Potency, µM (top dose mostly 46.1 µM), without a hit: at the highest dose activity, positive = re-replication, most hits filed as activators; 2.9% of 350,000 active; further: % of control where 0% means no effect; nearly all actives have a fitted effect of over 50% in size
SW480 rereplic = induces DNA re-replication in SW480 colon adenocarcinoma cells. 1.8% of 340,000 active. Potency, µM (top dose mostly 46.1 µM), for the others: at the top dose re-replication activation, most hits filed as activators. SW480 DNA re-replication, Hoechst DNA content imaging, 48 h; further: % of control where 0% means no effect; nearly all actives have a fitted effect of over 55% in size
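Per well, 250 cells were exposed to pinned compound for 48 hr. Nuclear DNA was visualised with Hoechst (40 min, 37 C) and total object intensity recorded by fluorescence scanning.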
HT1080-NT tox = kills 2HG-producing HT-1080-NT fibrosarcoma cells; HT-1080-NT fibrosarcoma viability, CellTiter-Glo ATP luminescence, 48 h; Potency, µM (doses to about 46.1 µM), without a hit: at the highest dose activity, negative = less viability, hits mostly cytotoxic; 1.6% of 360,000 active;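 further: NT is the 2HG producing partner of a matched IDH1 knockdown line; 0% = DMSO-treated cells and -100% = media-only wells without cells; nearly all actives have a fitted effect of over 55% in size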
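Luminescent CellTiter-Glo readout after 48 hours of compound exposure at 37 degrees C defined viability of HT-1080-NT cells. Activity was normalized to DMSO wells and cell-free media wells; concentration-response curves were fitted and assigned curve classes.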
KB-V1 cytotox = KB-V1 MDR subline cytotoxicity; KB-V1 MDR cells viability, CellTiter-Glo, 72 h; Potency, µM (top dose mostly 46.1 µM), usual class: cytotoxic; 3.4% of 400,000 active; AID 1347076; further: on the % scale 0 is the no-effect control and ±100 the full control effect; nearly all actives have a fitted effect of over 60% in size
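Following 72 h at 37 degrees C with compound, KB-V1 cell viability was read by CellTiter-Glo luminescence, medium being phenol-red-free DMEM plus 10% FBS; concentration-response parameters came from normalized, curve-fitted qHTS data.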
KB-3-1 cytotox = kills parental KB-3-1 adenocarcinoma cells. KB-3-1 viability, CellTiter-Glo ATP luminescence, 72 h. Potency, µM (series often up to 46.1 µM), most hits filed as cytotoxic. 1.4% of 400,000 active. AID 1347075; further: on the % scale 0 is the no-effect control and ±100 the full control effect; nearly all actives have a fitted effect of over 60% in size
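Cytotoxicity in the drug-sensitive parental line KB-3-1 was scored as loss of CellTiter-Glo luminescence following 72 h incubation with compound. Values come from curve fitting of normalized concentration-response data.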
The depositor's hits bear a star; i = inactive; u = inconclusive; x = not tested or not shown; [ ] = another dose, or the depositor's remark. Most compounds without a hit are left out; they make up all but 8% or so of the library. The call rests on the fitted dose curve; in most records, active means well fitted curve in the direction sought with a large enough effect; inconclusive means small, poorly fitted or top-dose-only effect, or another doubt; inactive means no such curve, though single readings can be large; an effect the other way counts as inactive or inconclusive. Potency means the concentration at half of the fitted maximal effect.

SMILES	HT1080 IDH1KD tx	MCF10A rereplic	SW480 rereplic	HT1080-NT tox	KB-V1 cytotox	KB-3-1 cytotox
COc1ccc(CC(=O)N2N=C(c3ccncc3)CC2(O)C(F)(F)F)cc1 (stereo not given)	9.2µM*	u	18µM*	15µM*	5.2µM*	i
O=C(CN(C(=O)CCC(=O)Nc1ccccn1)C1CCCC1)NCc1ccccc1	13%	-3%	-22%	15%	i	i
CCN1CCN(c2ccc(S(=O)(=O)N3CCCCC3)cc2NC(=O)/C=C/c2cc(OC)ccc2OC)CC1	-22%	21µM*	149%	-27%	u	i
CCC(C)c1ccccc1N1CC(C(=O)N2CCN(C(=O)c3ccco3)CC2)CC1=O (stereo not given)	-3%	9%	9%	-3%	i	i
COC(=O)c1cc(C(=O)c2ccc(Cl)cc2)n2c(=O)/c(=C\N(C)C)sc12	0%	u	2%	-8%	u	8.2µM*
CCOc1ccc(NC(=S)Nc2cc(OC)c(Cl)cc2OC)cc1	6%	-58%	-27%	10%	16µM*	i
Cc1ccc2nc(CN3CCN(C(=O)Nc4ccc(F)cc4)CC3)oc2c1	x	x	x	x	u	i
Cc1ccc([N+](=O)[O-])c(OCCN2CCC(Cc3ccccc3)CC2)c1	16µM*	u	24%	21µM*	21µM*	u
CCN1c2ccccc2N(C)C1(C)c1ccccc1 (stereo not given)	u	u	12µM*	u	i	u
Cc1ccc(NC(=O)COC(=O)Cc2ccsc2)cc1S(=O)(=O)N1CCOCC1	13%	5%	-7%	3%	i	i
CCOC(=O)c1sc(=S)n(Cc2ccccc2)c1C	-16%	0%	-2%	-5%	i	i
Cc1cc2c3c(c1)C(C)(c1ccccc1)CC(C)(C)N3C(=O)C21C(C#N)=C(N)OC2=C1C(=O)CC(C)(C)C2 (stereo not given)	18µM*	u	18%	-1%[9.24 µM]	21µM*	u
CCc1cc2c(C)cc(=O)oc2cc1OC(=O)C1CCCN1C(=O)OC(C)(C)C (stereo not given)	3%	11%	18µM*	12%	i	i
O=C(OCc1ccccc1F)c1cc([N+](=O)[O-])ccc1N1CCOCC1	-4%	11%	7%	0%	18µM*	i
COc1cc(-c2ccc3ncnc(NCCc4cnc[nH]4)c3c2)cc(OC)c1OC	x	x	x	x	i	i
Cc1ccc(S(=O)(=O)N2CCCCC2C(=O)N2CCN(Cc3ccccc3)CC2)cc1 (stereo not given)	3%	u	-3%	6%	4.6µM*	u
S=C(NCCCN1CCOCC1)N1CCN(c2nc(-c3ccccc3)cs2)CC1	23µM*	u	0%	18µM*	i	i
Cc1ccc(/C=C/c2nc3ccccc3c(=O)n2CCc2ccccc2)cc1	-12%	u	10%	-19%	2.6µM*	i
Cc1cc(C)c(NC(=O)c2ccc(CN3CCc4ccccc4C3)cc2)c(C)c1	-24%	2%	-3%	-28%	u	u
COc1ccccc1N1CCN(C(=O)c2ccccc2SCC(=O)NCc2ccco2)CC1	3%	11%	0%	1%	u	i
Cn1cc(CNCc2cnc3ccccn23)c(-c2ccc(Oc3ccccc3)cc2)n1	-19%	3%	-1%	-6%	i	i
COc1ccc(-c2cc(OC(=O)c3ccccc3C)c3c(C)oc(C)c3c(=O)c2)cc1	x	x	x	x	i	i
O=C1C(=Cc2ccc(F)cc2)CCc2ccccc21	-15%	x	x	-23%	i	i
COCCCn1c(=NC(=O)c2ccncc2)c(C#N)cc2c(=O)n3cccc(C)c3nc21	-7%	787%[0.0737 µM]	u	-5%	i	i
Cc1nc2c(C(=O)NCCc3ccccc3)cnn2c(C)c1Cc1c(F)cccc1Cl	x	x	x	x	i	i
SMILES	HT1080 IDH1KD tx	MCF10A rereplic	SW480 rereplic	HT1080-NT tox	KB-V1 cytotox	KB-3-1 cytotox
CCCCNc1ncnc2c1cnn2Cc1ccc(Cl)cc1	u	u	u	u	i	u
CC(=O)N1CCc2c(sc3c2c(=O)n(-c2ccccc2)c(=O)n3CC(=O)c2ccc(Cl)cc2)C1	x	x	x	x	i	i
Cc1cccc(NC(=S)NC2CC3CCCC(C2)N3CC(C)C)c1C (stereo not given)	13%	13%	11%	6%	21µM*	i
O=c1c(Cc2c(F)cccc2Cl)c(O)ccn1C1CCCCCC1	-3%	0.18µM*	-32%	2%	i	i
CC(=O)c1ccc2c3c(cc(C)c2c1)CCCC3	7%	21µM*	1%	u	i	i
O=C(CN1C(=O)C2(SCC(=O)N2c2cccc(F)c2)c2ccccc21)NCc1ccccc1Cl (stereo not given)	x	x	x	x	6.5µM*	i
NC(N)=NCCCC(NC(=O)c1ccccc1)C(=O)Nc1ccc2ccccc2c1 (stereo not given)	-7%	-7%	-20%	3%	i	i
COC(=O)C1=C(C#N)NC(C)=C(C(=O)OC(C)C)C1c1cccc([N+](=O)[O-])c1 (stereo not given)	x	13%	5%	x	x	x
COC(=O)c1cc(Cl)c(NC(=O)/C=C/c2ccc(Cl)cc2Cl)cc1OC	4%	2.1µM*	1%	-3%	i	i
Cc1cccc(OCC(=O)Nc2ccccc2C(=O)OCc2cc(=O)n3nc(C4CC4)sc3n2)c1	x	x	x	x	i	i
COc1ccc2c(C#CCCO)c(-c3ccc(S(C)(=O)=O)cc3)sc2c1	u	21µM*	u	u	i	i
COc1ccccc1Nc1cc2cc(Br)ccc2c(=O)[nH]1	u	21µM*	u	-27%	u	7.3µM*
Cc1cc(Nc2ccc(Br)c(C)c2)n2nc(-c3ccco3)nc2n1	x	x	x	x	u	i
CC(C)(C)C(=O)NC(=S)NNC(=O)c1ccncc1	-26%	4%	u	-21%	i	i
CC(=O)C[C@@H](O)CC(=O)[C@@H]1OC(=O)[C@@H](C)CCCCc2ccccc21	4%	0%	-4%	6%	i	i
CC1(C)C2CCC1(CS(=O)(=O)Nc1ccc(S(=O)(=O)NC3CCCCC3)cc1)C(=O)C2 (stereo not given)	-9%	u	4%	-7%	16µM*	i
COc1ccc(N2CCC(CNC(=S)Nc3cc(C)ccc3C)C2)cc1 (stereo not given)	3%	2%	-31%	-22%	18µM*	i
COc1cc(OC)c2c(-c3cccc(-c4ccc(N(C)C)cc4)c3)cc(=O)oc2c1	1.3µM*	u	4.1µM*	u	u	2.6µM*
CCN(CCn1cccn1)C(=O)c1cccc(OC2CCN(S(C)(=O)=O)CC2)c1	3%	3%	-5%	4%	u	i
